Assay results: the supplement of paper PMC8387472
± gives the standard deviation of the averaged measurements.

system: mESC LDLR-Dup GFP reporter (SpCas9 MH-deletion repair); assay: fraction of GFP+ cells relative to DMSO control (fold change); higher = more MH-deletion repair to in-frame LDLR (or more editing); settings: 2 µM; 7 days post-transfection

Compound	fraction of GFP+ cells
CCN1CCN(Cc2ccc(Nc3ncc(F)c(-c4cc(F)c5nc(C)n(C(C)C)c5c4)n3)nc2)CC1	0.684 ± 0.039
C[C@H]1COc2c(N3CCN(C)CC3)c(F)cc3c(=O)c(C(=O)O)cn1c23 [Levofloxacin]	0.954 ± 0.01
Nc1ncn([C@@H]2O[C@H](CO)[C@@H](O)[C@H]2O)c(=O)n1 [Azacitidine]	1.1 ± 0.089
CN(C)CC(=O)Nc1ccc2[nH]c(=O)c3ccccc3c2c1	1.02 ± 0.06
C=C1C(=O)O[C@H]2[C@H]1CC/C(C)=C/CC[C@@]1(C)O[C@@H]21 [(-)-Parthenolide]	0.606 ± 0.018
CN1CCN(c2c(F)cc3c(=O)c(C(=O)O)cn4c3c2OCN4C)CC1 [Marbofloxacin]	1.19 ± 0.59
COc1ccc(-c2nc(-c3cc(C(F)(F)F)cc(C(F)(F)F)c3)n(Cc3ccc(C(N)=O)cc3)c2-c2ccc(OC)cc2)cc1 [Apoptozole]	1.14 ± 0.37
CCn1cc(C(=O)O)c(=O)c2cc(F)c(N3CCNCC3)nc21 [Enoxacin]	1.04 ± 0.096
CC(C)c1cnn2c(NCc3ccccc3)cc(NCCCCCCN)nc12	1.07 ± 0.18
CO[C@@H]1[C@@H](OC(N)=O)[C@@H](O)[C@H](Oc2ccc3c(O)c(NC(=O)c4ccc(O)c(CC=C(C)C)c4)c(=O)oc3c2C)OC1(C)C [Novobiocin Sodium]	1.09 ± 0.072
CCn1cc(C(=O)O)c(=O)c2cc(F)c(N3CCNCC3)cc21 [Norfloxacin]	1.01 ± 0.13
